The test has as its target Nonstructural protein 3 (Zika virus) (UniProt A0A024AXB9). The conditions noted are these: PRVABC59, Concentration 10.0 uM.

Sequence of Nonstructural protein 3 (Zika virus) (A0A024AXB9 as listed by the source): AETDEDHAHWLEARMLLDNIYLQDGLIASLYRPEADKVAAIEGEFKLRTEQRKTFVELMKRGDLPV

In the case of `CC(=O)Nc1cc(Br)cc(C(=O)Nc2ccc3c(c2)CNC3)c1`, the pKD reads like this: (Immobilization level 3900.0 pg/mm2, Rmax 40.0 pg/mm2, ka 607998.487 M-1s-1, kd 0.155 1/s) 6.59; (Immobilization level 4900.0 pg/mm2, Rmax 52.0 pg/mm2, ka 391367.264 M-1s-1, kd 0.17 1/s) 6.36; (Immobilization level 5500.0 pg/mm2, Rmax 55.0 pg/mm2, ka 425641.507 M-1s-1, kd 0.187 1/s) 6.36; (Immobilization level 10000.0 pg/mm2, Rmax 42.0 pg/mm2, ka 618288.109 M-1s-1, kd 0.171 1/s) 6.56; (Immobilization level 12000.0 pg/mm2, Rmax 74.0 pg/mm2, ka 318554.659 M-1s-1, kd 0.182 1/s) 6.24; (Immobilization level 13000.0 pg/mm2, Rmax 61.0 pg/mm2, ka 520517.585 M-1s-1, kd 0.161 1/s) 6.51.

In the case of `C[C@@H](N)c1ccc(NC(=O)c2cc(Cl)cc3[nH]ncc23)cc1`, the pKD reads like this: (Immobilization level 3900.0 pg/mm2, Rmax 41.0 pg/mm2, ka 249513.67 M-1s-1, kd 1.946 1/s) 5.11; (Immobilization level 4900.0 pg/mm2, Rmax 50.0 pg/mm2, ka 225007.554 M-1s-1, kd 1.686 1/s) 5.12; (Immobilization level 5500.0 pg/mm2, Rmax 61.0 pg/mm2, ka 227099.936 M-1s-1, kd 1.979 1/s) 5.06; (Immobilization level 10000.0 pg/mm2, Rmax 53.0 pg/mm2, ka 348896.97 M-1s-1, kd 2.109 1/s) 5.22; (Immobilization level 12000.0 pg/mm2, Rmax 62.0 pg/mm2, ka 212895.642 M-1s-1, kd 1.524 1/s) 5.14; (Immobilization level 13000.0 pg/mm2, Rmax 66.0 pg/mm2, ka 290082.005 M-1s-1, kd 1.572 1/s) 5.27.

For `COCCCN1Cc2ccc(NC(=O)c3cc(Cl)cc4[nH]ncc34)cc2C1`, the pKD runs as follows: (Immobilization level 3900.0 pg/mm2, Rmax 42.0 pg/mm2, ka 388632.967 M-1s-1, kd 5.459 1/s) 4.85; (Immobilization level 4900.0 pg/mm2, Rmax 39.0 pg/mm2, ka 367718.358 M-1s-1, kd 4.612 1/s) 4.9; (Immobilization level 5500.0 pg/mm2, Rmax 38.0 pg/mm2, ka 400996.136 M-1s-1, kd 4.84 1/s) 4.92; (Immobilization level 10000.0 pg/mm2, Rmax 39.0 pg/mm2, ka 289414.732 M-1s-1, kd 5.077 1/s) 4.76; (Immobilization level 12000.0 pg/mm2, Rmax 59.0 pg/mm2, ka 250455.768 M-1s-1, kd 3.882 1/s) 4.81; (Immobilization level 13000.0 pg/mm2, Rmax 33.0 pg/mm2, ka 234107.52 M-1s-1, kd 2.737 1/s) 4.93.

`CNC(=O)[C@H](Nc1ccc2c(c1)CNC2)c1cc(Cl)cc2[nH]ncc12`: the negative logarithm of the KD (pKD) by setting is: (Immobilization level 3900.0 pg/mm2, Rmax 42.0 pg/mm2, ka 444409.109 M-1s-1, kd 0.101 1/s) 6.65; (Immobilization level 4900.0 pg/mm2, Rmax 59.0 pg/mm2, ka 262811.946 M-1s-1, kd 0.117 1/s) 6.35; (Immobilization level 5500.0 pg/mm2, Rmax 61.0 pg/mm2, ka 294175.896 M-1s-1, kd 0.112 1/s) 6.42; (Immobilization level 10000.0 pg/mm2, Rmax 56.0 pg/mm2, ka 424251.343 M-1s-1, kd 0.126 1/s) 6.53; (Immobilization level 12000.0 pg/mm2, Rmax 69.0 pg/mm2, ka 214381.257 M-1s-1, kd 0.135 1/s) 6.2; (Immobilization level 13000.0 pg/mm2, Rmax 81.0 pg/mm2, ka 342437.146 M-1s-1, kd 0.116 1/s) 6.47.

Regarding `NCCc1cccc(NC(=O)c2cc(Cl)cc3[nH]ncc23)c1`, the negative-log KD (pKD) reads like this: (Immobilization level 3900.0 pg/mm2, Rmax 45.0 pg/mm2, ka 242931.571 M-1s-1, kd 0.931 1/s) 5.42; (Immobilization level 4900.0 pg/mm2, Rmax 34.0 pg/mm2, ka 409629.847 M-1s-1, kd 0.648 1/s) 5.8; (Immobilization level 5500.0 pg/mm2, Rmax 28.0 pg/mm2, ka 470049.02 M-1s-1, kd 0.591 1/s) 5.9; (Immobilization level 10000.0 pg/mm2, Rmax 29.0 pg/mm2, ka 565007.877 M-1s-1, kd 0.814 1/s) 5.84; (Immobilization level 12000.0 pg/mm2, Rmax 46.0 pg/mm2, ka 296699.948 M-1s-1, kd 0.701 1/s) 5.63; (Immobilization level 13000.0 pg/mm2, Rmax 42.0 pg/mm2, ka 451227.872 M-1s-1, kd 0.736 1/s) 5.79.

For `Cc1ccc(NC(=O)c2cc(Cl)cc3[nH]ncc23)cc1CN`, the pKD reads like this: (Immobilization level 3900.0 pg/mm2, Rmax 48.0 pg/mm2, ka 216599.094 M-1s-1, kd 1.609 1/s) 5.13; (Immobilization level 4900.0 pg/mm2, Rmax 54.0 pg/mm2, ka 242573.531 M-1s-1, kd 1.329 1/s) 5.26; (Immobilization level 5500.0 pg/mm2, Rmax 70.0 pg/mm2, ka 222473.098 M-1s-1, kd 1.517 1/s) 5.17; (Immobilization level 10000.0 pg/mm2, Rmax 57.0 pg/mm2, ka 286418.042 M-1s-1, kd 1.725 1/s) 5.22; (Immobilization level 12000.0 pg/mm2, Rmax 54.0 pg/mm2, ka 243003.449 M-1s-1, kd 1.258 1/s) 5.29; (Immobilization level 13000.0 pg/mm2, Rmax 74.0 pg/mm2, ka 258887.039 M-1s-1, kd 1.289 1/s) 5.3.

As for `CCNCc1ccc(NC(=O)c2cc(Cl)cc3[nH]ncc23)cc1`, the pKD is 4.56 (Immobilization level 3900.0 pg/mm2, Rmax 49.0 pg/mm2, ka 254831.951 M-1s-1, kd 6.984 1/s); 4.35 (Immobilization level 4900.0 pg/mm2, Rmax 79.0 pg/mm2, ka 107155.284 M-1s-1); 4.55 (Immobilization level 5500.0 pg/mm2, Rmax 69.0 pg/mm2, ka 175345.198 M-1s-1); 4.83 (Immobilization level 12000.0 pg/mm2, Rmax 35.0 pg/mm2, ka 320872.936 M-1s-1, kd 4.693 1/s).

With `CNCc1cccc(NC(=O)c2cc(Cl)cc3[nH]ncc23)c1`, the pKD by setting is: (Immobilization level 3900.0 pg/mm2, Rmax 52.0 pg/mm2, ka 146599.437 M-1s-1, kd 4.892 1/s) 4.48; (Immobilization level 4900.0 pg/mm2, Rmax 92.0 pg/mm2, ka 51361.571 M-1s-1, kd 2.243 1/s) 4.36; (Immobilization level 5500.0 pg/mm2, Rmax 53.0 pg/mm2, ka 187092.368 M-1s-1, kd 3.041 1/s) 4.79; (Immobilization level 12000.0 pg/mm2, Rmax 56.0 pg/mm2, ka 231928.789 M-1s-1, kd 3.617 1/s) 4.81.

With `NCCCCc1ccc(NC(=O)c2cc(Cl)cc3[nH]ncc23)cc1`, the pKD (Immobilization level 10000.0 pg/mm2, Rmax 4.0 pg/mm2, ka 200640.001 M-1s-1, kd 1.917 1/s) came out at 5.02; the negative-log KD (pKD) (Immobilization level 12000.0 pg/mm2, Rmax 9.0 pg/mm2, ka 275409.297 M-1s-1, kd 4.372 1/s) turned out to be 4.8; the pKD (Immobilization level 13000.0 pg/mm2, Rmax 11.0 pg/mm2, ka 186293.866 M-1s-1, kd 4.24 1/s) is 4.64.

With `N#Cc1cc(Cl)cc(C(=O)Nc2ccc3c(c2)CNC3)c1`, the pKD reads like this: (Immobilization level 10000.0 pg/mm2, Rmax 13.0 pg/mm2, ka 937740.865 M-1s-1, kd 1.0 1/s) 5.97; (Immobilization level 12000.0 pg/mm2, Rmax 30.0 pg/mm2, ka 568340.521 M-1s-1, kd 0.543 1/s) 6.02; (Immobilization level 13000.0 pg/mm2, Rmax 21.0 pg/mm2, ka 849954.362 M-1s-1, kd 0.772 1/s) 6.04.

With `C[C@H]1Oc2c(cccc2C(=O)Nc2ccc3c(c2)CNC3)NC1=O`, the pKD by setting is: (Immobilization level 10000.0 pg/mm2, Rmax 20.0 pg/mm2, ka 247912.445 M-1s-1, kd 2.654 1/s) 4.97; (Immobilization level 12000.0 pg/mm2, Rmax 35.0 pg/mm2, ka 236689.654 M-1s-1, kd 1.809 1/s) 5.12; (Immobilization level 13000.0 pg/mm2, Rmax 26.0 pg/mm2, ka 250555.254 M-1s-1, kd 1.96 1/s) 5.11.

For `CN1Cc2ccc(NC(=O)c3cc(Cl)cc4[nH]ncc34)cc2C1`, the pKD runs as follows: (Immobilization level 10000.0 pg/mm2, Rmax 20.0 pg/mm2, ka 391825.056 M-1s-1, kd 0.668 1/s) 5.77; (Immobilization level 12000.0 pg/mm2, Rmax 38.0 pg/mm2, ka 177362.143 M-1s-1, kd 0.381 1/s) 5.67; (Immobilization level 13000.0 pg/mm2, Rmax 24.0 pg/mm2, ka 298987.187 M-1s-1, kd 0.52 1/s) 5.76.

For `O=C(Nc1ccc2c(c1)CNC2)c1cc(Cl)cc2nccnc12`, the pKD is, setting by setting: (Immobilization level 10000.0 pg/mm2, Rmax 21.0 pg/mm2, ka 195303.568 M-1s-1, kd 2.342 1/s) 4.92; (Immobilization level 12000.0 pg/mm2, Rmax 40.0 pg/mm2, ka 106100.572 M-1s-1, kd 1.111 1/s) 4.98; (Immobilization level 13000.0 pg/mm2, Rmax 32.0 pg/mm2, ka 148862.644 M-1s-1, kd 1.839 1/s) 4.91.

In turn, `O=C(NCC1CCOCC1)[C@H](Nc1ccc2c(c1)CNC2)c1cc(Cl)cc2[nH]ncc12` came in with a negative-log KD (pKD) (Immobilization level 10000.0 pg/mm2, Rmax 24.0 pg/mm2, ka 732529.674 M-1s-1, kd 0.501 1/s) of 6.17; a pKD (Immobilization level 12000.0 pg/mm2, Rmax 44.0 pg/mm2, ka 461664.392 M-1s-1, kd 0.336 1/s) of 6.14; a pKD (Immobilization level 13000.0 pg/mm2, Rmax 32.0 pg/mm2, ka 718906.653 M-1s-1, kd 0.399 1/s) of 6.25.

`N#C[C@]1(Nc2ccc3c(c2)CNC3)C(=O)Nc2ccc(Cl)cc21` yielded a negative-log KD (pKD) (Immobilization level 10000.0 pg/mm2, Rmax 25.0 pg/mm2, ka 264211.625 M-1s-1, kd 1.585 1/s) of 5.22; a pKD (Immobilization level 12000.0 pg/mm2, Rmax 32.0 pg/mm2, ka 105814.14 M-1s-1, kd 0.856 1/s) of 5.09; a pKD (Immobilization level 13000.0 pg/mm2, Rmax 39.0 pg/mm2, ka 121808.508 M-1s-1, kd 1.295 1/s) of 4.97.

Consider `N#CCCNC(=O)[C@H](Nc1ccc2c(c1)CNC2)c1cc(Cl)cc(C2CC2)c1`, for which the pKD by setting is: (Immobilization level 10000.0 pg/mm2, Rmax 28.0 pg/mm2, ka 442303.592 M-1s-1, kd 0.092 1/s) 6.68; (Immobilization level 12000.0 pg/mm2, Rmax 54.0 pg/mm2, ka 245042.447 M-1s-1, kd 0.064 1/s) 6.58; (Immobilization level 13000.0 pg/mm2, Rmax 39.0 pg/mm2, ka 364691.558 M-1s-1, kd 0.079 1/s) 6.67.

On to `O=C(Nc1ccc2c(c1)CNC2)c1cc(Cl)cc(C2CC2)c1`, for which the pKD stood at 5.61 (Immobilization level 10000.0 pg/mm2, Rmax 36.0 pg/mm2, ka 451548.811 M-1s-1, kd 1.111 1/s); 5.67 (Immobilization level 12000.0 pg/mm2, Rmax 40.0 pg/mm2, ka 259383.571 M-1s-1, kd 0.558 1/s); 5.76 (Immobilization level 13000.0 pg/mm2, Rmax 32.0 pg/mm2, ka 444846.323 M-1s-1, kd 0.765 1/s).

Regarding `O=C(Nc1ccc2c(c1)CNCCO2)c1cc(Cl)cc2[nH]ncc12`, the negative-log KD (pKD) runs as follows: (Immobilization level 10000.0 pg/mm2, Rmax 42.0 pg/mm2, ka 416936.25 M-1s-1, kd 0.968 1/s) 5.63; (Immobilization level 12000.0 pg/mm2, Rmax 47.0 pg/mm2, ka 414358.163 M-1s-1, kd 0.643 1/s) 5.81; (Immobilization level 13000.0 pg/mm2, Rmax 56.0 pg/mm2, ka 373791.933 M-1s-1, kd 0.809 1/s) 5.67.

In the case of `CC(C)c1ccc(Cl)cc1C(=O)Nc1ccc2c(c1)CNC2`, the pKD runs as follows: (Immobilization level 10000.0 pg/mm2, Rmax 50.0 pg/mm2, ka 207835.98 M-1s-1, kd 5.69 1/s) 4.56; (Immobilization level 12000.0 pg/mm2, Rmax 40.0 pg/mm2, ka 170668.879 M-1s-1, kd 3.145 1/s) 4.74; (Immobilization level 13000.0 pg/mm2, Rmax 24.0 pg/mm2, ka 212611.498 M-1s-1, kd 2.587 1/s) 4.92.

Source of the values: ChEMBL document CHEMBL5598561, “ASAP - In vitro binding kinetics” (2024).
